In the library only some 21% were active in any assay of this set; here they are far more common.
Pf growth 96h – inhibits malaria parasite growth, 96 h | P. falciparum luciferase reporter growth, 96 h | Potency, µM (top dose mostly 28.7 µM), for inactives: at the top dose activity change, negative = inhibition, usual class: inhibitors | hit rate 6.9% among 320,000 | AID 504834; also: potency is read from the fitted curve at half-maximal effect; % is scaled to controls: 0 for no effect and ±100 for the full control effect
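P. falciparum expressing integrated firefly luciferase, in erythrocytes at 2% hematocrit, 0.05% parasitemia, incubated with compounds 96 h at 37 C, 5% CO2. Growth inhibition read as loss of luminescence; two-generation exposure targets delayed-death apicoplast inhibitors.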
CHX counter – affects cycloheximide protein synthesis inhibition readout, counter-screen | cell reporter, cycloheximide protein synthesis inhibition counterscreen | max response, % | hit rate 12% among 300,000 | AID 2314; in the data active = max response mostly above about 13%, no sharp cut-off; inactive = mostly below about 14%; also: read at 38.3 µM for the half of the compounds with a filed dose; 0% is about no effect
Shiga inhibitor – Shiga toxin inhibition. Vero cells, Shiga toxin protein synthesis inhibition reporter. hit rate 9.2% among 290,000. inhibition, % at 38.7 µM. AID 2315; in the data active = inhibition mostly above about 28%, no sharp cut-off; inactive = mostly below about 43%; also: 0% is about no effect
Pf growth 48h – P. falciparum growth inhibition at 48 hours (one generation) | P. falciparum luciferase growth in erythrocytes, 48 h | Potency, µM (series often up to 28.7 µM), without a hit: top-dose activity change, negative = inhibition, actives largely listed as inhibitors | hit rate 5.9% among 310,000 | AID 504832; also: potency is read from the fitted curve at half-maximal effect; % is scaled to controls: 0 for no effect and ±100 for the full control effect
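A one-generation exposure of luciferase-tagged malaria parasites in RPMI 1640/Albumax erythrocyte culture, 37 C and 5% CO2. Inhibition is inferred from decreased luminescence after adding detection reagent.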
Starred values were filed as active, the others as inactive; i = inactive; ? = inconclusive; nt = no result shown; + = active, no number; [ ] = dose if it differs, or a comment. Unless noted, calls follow the shape of the dose curve; as a rule, active = well fitted inhibition curve with a large enough effect; inconclusive = small, poorly fitted or top-dose-only effect, or another doubt; inactive = no such curve, though single readings can be large or run the other way.

SMILES	Pf growth 96h	CHX counter	Shiga inhibitor	Pf growth 48h
CC1CN(CCC(=O)Nc2ccccc2F)CC(C)O1 (stereo not drawn)	-8.6%	-2.2	-4.2	?
Cc1ccc(C2CC(=O)Oc3ccc(O)cc32)cc1 (stereo not drawn)	nt	5.1	i	nt
COc1cc(C=O)ccc1OCc1cccc(Br)c1	-11.4%	46.7*	70.4*	50.0%
C=C(C)CSc1nnc([C@@H](N)Cc2ccccc2)o1	?	17.9*	29.8	10.4%
Cn1c(SCc2nc3ccccc3[nH]2)nnc1-c1cccs1	-2.1%	4.8	-8.2	?
Cc1ccc(CNC(=O)Cn2cccc2C(=O)c2ccccc2C)cc1	-19.4%	15.8	38.2	15.1%
Cc1nnc2c(N3CCN(C(=O)c4ccco4)CC3)nc3ccccc3n12	32.4%	-3.0	-2.1	-26.7%
Cc1ccc(C2CC(=O)Oc3cc(C)c(Cl)cc32)cc1 (stereo not drawn)	nt	-1.9	i	nt
COc1ccc(NC(=O)CNC(=O)c2nn(-c3ccc(OC)cc3OC)c(=O)c3ccccc23)c(OC)c1	3.29µM*	2.7	-4.4	?
O=C(NCc1cccs1)c1nc2c(nnn2Cc2ccccc2Cl)c(=O)[nH]1	-26.6%	-6.9	-18.7	4.15µM*
CCC(=O)C1CCCN(C(=O)c2ccc(OC3CCN(C(=O)CCOC)CC3)cc2)C1 (stereo not drawn)	19.7%	-2.4	14.1	6.5%
C=CCn1c(O)c(C(CC)=Nc2ccc3c(c2)CCC3)c(=O)[nH]c1=O	20.8%	8.5	28.4	-13.0%
CCCn1c(CCc2ccccc2)n[nH]c1=S	?	-4.2	25.0	9.2%
Oc1ccccc1-c1nc2c3ccccc3c3ccccc3c2[nH]1	?	9.1	35.7	9.28µM*
Cc1nn2c(nc(N3CCCCC3)c3ccccc32)c1C=O	5.22µM*	-4.0	17.8	3.29µM*
Cc1cccc(OCCOc2ccccc2C=C(C#N)C#N)c1	24.9%	19.1*	16.8	3.1%
Cc1ccc(S(=O)(=O)N2CCN(C(=O)c3ccc(N4CCCC4)c([N+](=O)[O-])c3)CC2)cc1	8.28µM*	-2.7	19.5	?
CCC(C(=O)Nc1ccc(C(=O)N2CCCC2)cc1)c1ccccc1 (stereo not drawn)	23.2%	8.2	-15.6	-11.6%
CC(C)N1C(=O)CCC1C(=O)NCc1ccc(F)cc1Cl (stereo not drawn)	4.9%	-1.9	16.5	27.0%
C=CCn1c(O)c(/C(C)=N/NC(=S)Nc2ccccc2)c(=O)[nH]c1=O	?	27.0*	59.9*	12.5%
CC(C)NC(=O)c1ccc(COCC(F)(F)C(F)F)cc1	13.1µM*	21.8	19.2	nt
COc1cc(F)c(C2=CC(=O)C[C@H](c3ccc(F)cc3)C2)cc1F	?	nt	nt	0.1%
Cc1ccc(N/N=C/c2ccc(N3CCOCC3)cc2)cc1C	10.4µM*	59.0*	135.7*	-16.4%
CCCCc1c(O)nc(SCC(=O)NCCc2ccc(OC)c(OC)c2)[nH]c1=O	5.86µM*	-4.0	15.6	27.5%
Cc1ccnc(NC2CCCCC2)c1	-9.2%	30.6*	108.9*	0.0%
SMILES	Pf growth 96h	CHX counter	Shiga inhibitor	Pf growth 48h
CN1CCc2nc(NC(=O)c3cccc(OC(F)F)c3)sc2C1	?	26.5*	23.0	nt
C[C@@]12C(=O)Nc3cc(Cl)ccc3C(=O)N1[C@H]1c3ccccc3OC[C@@H]1[C@@H]2c1ccccc1	9.28µM*	nt	nt	?
Cc1cccc(C(=O)O/N=C(\N)CS(=O)(=O)c2ccccc2)c1	9.6%	15.6*	48.1	0.1%
CN(C#N)c1nccc(-c2cccs2)n1	-16.3%	16.3	29.5	?
Cc1ccccc1C(OCC(O)CN1CCC(C(N)=O)CC1)c1ccccc1 (stereo not drawn)	8.2%	-5.9	-11.1	0.0%
CC(C)(C)c1ccc(-c2nc3cc(N)ccc3o2)cc1	?	50.9*	94.4*	253.3%
Cc1cc(SCC(=O)O)nc2ccccc12	15.2%	-1.8	-17.8	12.2%
Cn1c(O)c(/C=N/N2CCOCC2)c(=O)n(-c2ccccc2)c1=S	8.5%	-0.4	-10.5	12.8%
Cc1ccc(-c2ccc(=O)n(CC(=O)N3CCN(c4cccc(C)c4)C(C)C3)n2)cc1 (stereo not drawn)	11.7µM*	1.4	-19.6	46.0%
COCCn1nnnc1C(c1cc2c(C)cc(C)cc2[nH]c1=O)N1CCCCCC1 (stereo not drawn)	7.2%	4.8	2.7	11.7µM*
O=C(CCCN1CCN(c2ccccn2)CC1)c1ccc(F)cc1	-2.3%	nt	nt	?
O=C(NNC(=O)c1ccc(Br)s1)c1ccc(F)c(S(=O)(=O)N2CCOCC2)c1	10.4µM*	nt	nt	-12.1%
CCCCNC(=O)CSc1nc(N)c(C(=O)Nc2ccc(OC)cc2)s1	26.6%	29.7*	27.8*	53.5%
CCc1ccc(NC(=O)C2C3/C=C\CCCCC32)cc1 (stereo not drawn)	157.7%	37.1*	+	166.0%
O=C(Nc1ccncc1)C1CCN(S(=O)(=O)c2c(Cl)cccc2Cl)CC1	?	nt	nt	-24.2%
CC(=O)N1C(c2ccccc2)CC(=O)OC1c1ccc2c(c1)OCO2 (stereo not drawn)	nt	-0.9	-3.3	16.1%
CCOc1ccccc1NC(=O)N1CCc2ccccc2C1	-18.1%	18.7*	22.3	?
O=C(O)[C@H]1Cc2ccccc2CN1S(=O)(=O)c1ccc(F)cc1	21.5%	-4.1	-2.4	44.8%
Cc1ccc(-c2nc3cc(NS(=O)(=O)c4ccc(C)cc4)ccc3o2)cc1	?	7.5	13.3	nt
CCOC(=O)c1cc(CC)sc1NC(=O)CN1C(=O)C(=O)N(CC(C)C)C1=O	5.1%	nt	nt	35.2%
Cc1cccc(OCC(=O)Nc2ccc(C(=O)c3ccc(C(=O)O)cc3)cc2)c1	-1.6%	-0.8	3.7	-20.5%
O=C(Nc1ccccc1C(F)(F)F)c1cc(-c2cccc(O)c2)on1	10.4µM*	20.2*	26.7	10.9%
COC(=O)CCC(=O)OC1(C)C(=O)C=C2C=C(C3CC3)N(CCCCO)C=C2C1=O (stereo not drawn)	7.38µM*	-3.6	20.5	?
CCCn1nc(NC(=O)c2cccs2)c2cc3ccc(C)cc3nc21	?	-1.1	-1.4	2.94µM*
COc1ccc(C(=O)Nc2ccc(N3CCN(C)CC3)cc2)cc1OC	?	30.0*	47.7*	100.3%
SMILES	Pf growth 96h	CHX counter	Shiga inhibitor	Pf growth 48h
c1ccc2c(c1)ncn2CCCOc1ccc2c(c1)CCC2	13.1µM*	19.4*	97.6*	nt
CCN1/C(=C\c2ccc3cc(C)ccc3[n+]2CC)Sc2cc(C)c(C)cc21	30.6%	4.1	2.2	5.22µM*
COC(=O)C(C)NC(=O)C(C)NC(=O)OCc1ccccc1 (stereo not drawn)	nt	-2.2	-6.3	27.0%
COc1ccc(CC(=O)N2CCc3cc(OC)c(OC)cc3C2C)c(OC)c1 (stereo not drawn)	?	-2.8	-0.5	?
COc1ccc([C@H]2CC(=O)C=C(c3cccc(C#N)c3)C2)cc1	-15.3%	nt	nt	?
Cc1ccc(N2CSC3=C(C#N)C(c4cccs4)CC(=O)N3C2)cc1 (stereo not drawn)	14.7µM*	11.3	31.3	nt
COc1ccc(CNC(=O)CCN2C(=S)NC(C)(C)CC2C)cc1 (stereo not drawn)	1.8%	2.0	-7.8	-4.5%
O=C(NCc1ccco1)C1CCCN(c2nnc(-n3cccc3)s2)C1 (stereo not drawn)	45.1%	10.9	15.8	-1.9%
CCOc1ccc(OCCSc2nc3ccccc3c(=O)[nH]2)cc1	46.8%	1.9	22.5	nt
Cc1nc(NC(=O)CSc2ccc(-c3nc4ccccc4[nH]3)cn2)sc1C	-23.7%	2.1	21.7	12.1%
CCC(CC)C(=O)c1c[nH]c(C(=O)NCc2ccc(F)cc2)c1	-3.4%	-4.1	-2.2	0.3%[0.00184 µM]
